Several values for one entry are separate records, joined by “and”; a condition that tells them apart may be missing. Equal values may be shown once. More than one record can exist for a structure, and the calls need not agree. Activity calls are given as the source filed them. How the source made its calls: active means hit-call score of the fitted dose curve at least 0.9, where 1 is the maximum; inactive means score below 0.9.

A short description of the experiment: ATG_Ets_CIS: Attagene CIS-FACTORIAL HepG2 Assay for human Erythroblast Transformation Specific (ETS) (AID 2282941). The following applies: HepG2 ETS cis-reporter transcription; AC50: actives raise or lower the signal unless noted; outcome: actives raise or lower the signal unless noted. On the procedure: ATG_CIS is a cell-based, multiplexed-readout assay that uses HepG2, a human liver cell line, with measurements taken at 24 hours after chemical dosing in a 24-well plate.ATG_Ets_CIS is one of 52 assay component(s) measured or calculated from the ATG_CIS assay. It is designed to make measurements of mRNA induction, a form of inducible reporter, as detected with fluorescence intensity signals by Reverse transcription polymerase chain reaction (RT-PCR) and Capillary electrophoresis technology.Data from the assay component ATG_Ets_CIS was analyzed into 1 assay endpoint. This assay endpoint, ATG_Ets_CIS, was analyzed with bidirectional fitting relative to DMSO as the negative control and baseline of activity. Using a type of inducible reporter, measures of mRNA for gain or loss-of-signal activity can be used to understand the reporter gene at the transcription factor-level as they relate to the gene ETS1. Furthermore, this assay endpoint can be referred to as a primary readout, because this assay has produced multiple assay endpoints where this one serves a reporter gene function. To generalize the intended target to other relatable targets, this assay endpoint is annotated to the dna binding intended target family, where the subfamily is winged helix-turn-helix.
Human liver HepG2 cells are transiently transfected with multiple reporter transcription units (MRTUs) in 6-well plates using FuGene 6 reagent (Roche; 3 ml FuGene/1 mg DNA). The MRTU constructs are regulated by a cis-regulating element (promoter). […] A major difference between the CIS and TRANS system is that in CIS activities of endogenous TFs are measured, whereas the TRANS assay evaluates changes in activities of exogenous, chimeric NR-Gal4 proteins. […] At the end of 24 hour incubation, total RNA was isolated using TriZol reagent (Invitrogen). The isolated RNA is then reverse-transcribed using oligo(dT) primer and Mo-MLV reverse transcriptase (Invitrogen) with DNAse I (Ambion) treatment for 30 min. The one-tenth of the produced cDNA was amplified by PCR using Taq DNA polymerase (Invitrogen) and two reporter sequence-specific primers. The PCR products were fluorescently labeled by primer extension with 6-arboxyfluorescein (6-FAM) 5'-labeled reporter sequence-specific primer (2 min at 95 C, 20 s at 68 C and 10 min at 72 C) and these products were digested with 5U of HpaI (New England Biolabs) for 2h at 37 C. The fragments were purified using Qiaquick PCR columns (Qiagen), analyzed on an ABI 3130xL genetic analyzer (Applied Biosystems) with peak positions identified by using a set of X-rhodamine (ROX)-labeled MapMarker1000 molecular weight standards (BioVentures). The raw capillary electrophoresis data was processed using Attagraph software (Attagene).
As for `FC(OC(F)(F)C(F)(F)C(F)(F)F)C(F)(F)F` (stereo not given), the result was inactive.
Still for that read-out and setting: then `CCCCCCc1ccc(N)cc1`, with “inactive”.
What is called AC50 is the midpoint of the concentration-response curve, whichever way the signal moves. For `NC(=NCCCCCCN=C(N)/N=C(\N)Nc1ccc(Cl)cc1)/N=C(\N)Nc1ccc(Cl)cc1`, the call was inactive; the AC50 is 7.45 µM (active) and 6.93 µM (active).
In the case of `Cc1[nH]nc2c1N=C(c1ccccc1Cl)c1cc([N+](=O)[O-])ccc1N2`, the result was inactive.
Same read-out and setting: the value for `O=C(NO)c1ccccc1` was “inactive”.
The same measure, in the same setting: the value for `CCCCCc1ccc(O)cc1` was “inactive”; that for `O=C(c1cc(O)c(O)c(O)c1)c1ccc(O)c(O)c1O` was “inactive”.
As to `O=C(CC(=O)C(F)(F)C(F)(F)C(F)(F)F)c1cccs1`, the AC50 is 12.1 µM [setting not given] (active).
`C[C@]12CC[C@@H]3c4ccc(O)cc4CC[C@H]3[C@@H]1CC[C@@H]2OC(=O)CCC1CCCC1`: the compound was classed as inactive.
Same read-out and setting: the value for `CCCCCCCCCCCC(=O)NCCCN(C)C` was “inactive”; that for `CCCCCCCCC(C)=O` was “inactive”; that for `Cc1cc(C(=C2C=CC(=Nc3ccc(S(=O)(=O)O)cc3)C=C2)c2ccc(Nc3ccc(S(=O)(=O)O)cc3)cc2)cc(S(=O)(=O)O)c1N` was “inactive”.
As to `CCCCCCCCCCCC[N+](C)(C)Cc1ccccc1`, the outcome was inactive and the AC50 was 11.1 µM (active).
As for `C=CC(=O)OCCC(F)(F)C(F)(F)C(F)(F)C(F)(F)C(F)(F)C(F)(F)F`, the compound was called inactive.
For the compound `CCCCCCCC(OC)OC`, the compound was called inactive.
`NCCN`: the call was inactive.
For `C=Cc1ccc(O)c(OC)c1`, the compound was classed as inactive.
Turning to `NC(C(F)(F)F)C(F)(F)F`, the compound was classed as inactive.
The same measure, in the same setting: then `Oc1cc2ccccc2cc1O`, with “inactive”; and `O=C1OC(=O)c2cc(-c3ccc4c(c3)C(=O)OC4=O)ccc21`, with “inactive”.
Still for that read-out and setting: the value for `FC(F)(F)C(F)(F)C(F)(F)C(F)(F)I` was “inactive”; that for `CC(C)(C)c1ccc(O)c(O)c1` was “inactive”; that for `CCN(CC)CC` was “inactive”.
Consider `COC(O)c1ccccc1` (stereo not given), for which the compound was called inactive.
Turning to `O=S(=O)(c1ccc(OCc2ccccc2)cc1)c1ccccc1O`, the AC50 was 33.4 µM (active).
In the case of `O=CC(F)(F)C(F)(F)C(F)(F)F`, the result was inactive.
Still for that read-out and setting: then `CN(C)CCOC(c1ccccc1)c1ccccc1`, with “inactive”.
Still for that read-out and setting: then `O=C1c2ccc(O)c(O)c2C(=O)c2c(O)ccc(O)c21`, with “inactive”; and `OCCN1CN(CCO)CN(CCO)C1`, with “inactive”.
For the compound `O=P(O)(O)CCC(F)(F)C(F)(F)C(F)(F)C(F)(F)C(F)(F)C(F)(F)C(F)(F)C(F)(F)F`, the call was inactive.
With `Nc1ccn([C@@H]2O[C@H](CO)[C@@H](O)C2O)c(=O)n1` (stereo not given in full), the result was inactive.
The same measure, in the same setting: the value for `Brc1ccc(Oc2ccc(Br)cc2Br)cc1` was “inactive”; that for `c1cnc2c(c1)ccc1cccnc12` was “inactive”.
Same read-out and setting: the value for `NNC(=O)CCCCC(=O)NN` was “inactive”; that for `C=C(c1ccc(C(=O)O)cc1)c1cc2c(cc1C)C(C)(C)CCC2(C)C` was “inactive”.
The same measure, in the same setting: the value for `Cc1ccc(S(=O)(=O)O)cc1` was “inactive”; that for `CC(C)C=O` was “inactive”; that for `O=C(C=C(O)C(F)(F)F)C(F)(F)F` was “inactive”.

Values taken from PubChem BioAssay (EPA / NIEHS).
